The entries come from a sample that favours hits as a whole.
Tg IFNy HTS: blocks Toxoplasma gondii growth in the presence of IFN-gamma; AID 1259416; Toxoplasma gondii growth in IFN-gamma-treated host cells; active compounds read low; 3.8% of 69,000 active; activity change, negative = inhibition, % (test concentration not listed); in the data active = activity change below about -70%, passing the limit was not always enough;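 also: host cells are HeLa cells infected with Toxoplasma gondii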
The depositor's hits bear a star; i = inactive.

SMILES	Tg IFNy HTS
COc1cccc(CNC(=O)c2nc3c(o2)CN(C(=O)c2cccc(F)c2)C3)c1	56.6
CNCC[C@H](Oc1cccc2ccccc12)c1cccs1	19.0
Cc1oc(-c2ccc(Cl)cc2)nc1Cn1nnc(C(=O)Nc2ccccc2Cl)c1C	88.1
Cc1cnccc1N1CCN(C(=O)c2cc3n(n2)CCN(C)C3)CC1	-27.1
Cc1nc2ncnn2c(NCc2ccc3c(c2)OCO3)c1Cc1ccccc1	-95.5*
Cc1[nH]cnc1-c1nccn1Cc1scnc1-c1ccccc1	5.8
O=C(NCCCn1ccnc1)c1cc(N2Cc3ccccc3C2)ccn1	-1.6
O=C(c1cc2cc(Cl)cc(Cl)c2oc1=O)N1CCc2ccccc2C1	1.7
COCCN(C)C(=O)c1nc(-c2cn(Cc3ccccc3)cn2)n2ccccc12	3.3
OCCCCn1cnc(-c2ccccc2)c1-c1ccc2cccc(Cl)c2n1	-88.5*
O=C(O)C1CC(N2CCCC2)CCN1C(=O)c1ccc2c(c1)OCO2 (centres undefined)	-37.5
Cc1nn(S(=O)(=O)c2ccccc2)c(C)c1Cc1csc2ccc(Cl)cc12	-89.0*
CCOc1ccc(C(=O)C(C)=O)c(OCC)c1	34.5
CN1CCN(CCOc2ccc(C(=O)O)cc2)CC1	62.9
COc1ncc(CN(Cc2sccc2C)CC(C)C)cn1	7.6
CN(C)S(=O)(=O)N1CC[C@H]2OCC[C@@]2(COCc2cccnc2)C1	-5.3
O=C1C[C@@H](c2ccccc2)Oc2cc(O)cc(O)c21	1.5
CN(C)c1nc(-c2ccccc2)nc(Nc2ccc(Cl)cc2Cl)c1C#N	98.6
Cc1cccc(S(=O)(=O)N2CC[C@@H]3[C@@H](CO)Nc4ccc(-c5ccccc5F)cc4[C@@H]32)c1	-48.1
Cc1ccc(NC(=O)N2CCN(Cc3nc(-c4ccccc4C)oc3C)CC2)cc1F	3.6
CCc1nc(-c2c(-c3ccccc3)ncn2CCCO)c(C)[nH]1	3.1
O=C(c1cncc(-c2ccnc3[nH]ccc23)n1)N1CCCCC1	-33.4
CCCCC[C@H](O)/C=C/[C@H]1[C@H](O)CC(=O)[C@@H]1CCCCCCC(=O)O	13.6
CCOC(=O)N1CCN(C(=O)C2=C(C)C(=O)OC23CCN(S(=O)(=O)c2cccs2)CC3)CC1	-2.2
COc1ccc(-c2nc(CN3C(=O)C(O)(c4ccccc4)c4ccccc43)c(C)o2)cc1 (centres undefined)	-78.3*
SMILES	Tg IFNy HTS
c1ccc2[nH]c(CCNc3nc(-c4ccncc4)nc4c3CCNC4)nc2c1	-14.6
Cc1cccc(-c2nnc(-c3nc(NCc4ccccc4C)c4ccccc4n3)o2)c1	-91.2*
Cc1cc(C)c2nc(Cl)c(CN(Cc3ccco3)C(=O)NC3CCCCC3)cc2c1	10.4
Cc1noc(CCC(=O)N2CCC(CC(=O)NC(C)c3ccccc3)CC2)n1 (centres undefined)	-2.1
O=C(Cn1c(=O)ccc2cc(S(=O)(=O)N3CCCC3)ccc21)NC1CCCC1	20.2
CCn1c(-c2cc(NC(=O)c3ccncc3)n[nH]2)cc2ccc(OC)cc21	-92.0*
Cc1nc([C@H]2C[C@@H]3CCN(Cc4ccoc4)C[C@@H]3O2)sc1C	-5.1
COc1ncnc2c1CCN(S(=O)(=O)c1cn(C)cn1)CC2	-9.6
CC(=O)N1C[C@@H]2C3(CCN(S(=O)(=O)C4CC4)CC3)CC[C@]2(C(=O)N2CCCC2)C1	-33.9
O=C(Nc1ccccc1)C1CN(C(=O)NCc2cccc(F)c2)CC12CCOCC2 (centres undefined)	5.5
c1ccc2nc3c(cc(N4CCOCC4)c4ccccc43)nc2c1	-103.7*
CC[C@@H]1C(=O)N(C)c2cnc(Nc3ccc(C(=O)NC4CCC(N5CCN(CC6CC6)CC5)CC4)cc3OC)nc2N1C(C)C (some centres undefined)	-68.3
Fc1ccc(CN(Cc2ccncc2)Cc2ccc(C(F)(F)F)nc2)cc1	43.2
CCN(CC)Cc1cc(CN2CCC(O)(c3cccnc3F)CC2)ccc1OC	0.3
CCN1c2ccc(C)cc2C(=O)NC12CCN(C(=O)Cc1ccc(Cl)cc1)CC2	13.8
O=C1CCCN1CC1CN(C(=O)c2ccccn2)Cc2nccn2C1 (centres undefined)	-98.4*
CCC(=O)N1CCCC(C2C(=O)Nc3ccccc32)C1 (centres undefined)	0.8
CCCNC(=O)c1ccc(N2CCNC(C(=O)O)C2)nc1 (centres undefined)	5.7
Cc1nonc1NC(=O)CN1C[C@@H](c2cccc(F)c2)[C@@H]2NCCCCC[C@H]21	2.8
CCC(CO)N(Cc1ccc(C)s1)C(=O)c1occc1C (centres undefined)	2.3
CCOc1ccccc1NC(=O)c1c(O)c2cccnc2n(-c2ccccc2)c1=O	60.7
O=C1NC(=O)C(c2cnc3ccccn23)=C1c1cn2c3c(cc(F)cc13)CN(C(=O)N1CCCCC1)CC2	-86.9*
FC(F)(F)c1ccc(-c2cc(NC3CCNCC3)nc3[nH]ccc23)nc1	-3.2
CC(C)c1cc(CNC(=O)C(C)N2C(=O)c3cccc4cccc2c34)on1 (centres undefined)	44.5
O=C(c1csc(-c2ccc(N3CCCC3)nc2)n1)N1CCC2(CC1)OCCO2	41.1
SMILES	Tg IFNy HTS
CN(C)c1cc(C(=O)N2CCC(c3noc4cc(F)ccc34)CC2)ccn1	4.6
CCOC(=O)[C@@]12CC=CCN(C(=O)C(C)Sc3nc(C)cc(C)n3)[C@@H]1CCC2 (some centres undefined)	-16.3
CCc1ccc(S(=O)(=O)c2cnc(N3CCC(C(N)=O)(N4CCCCC4)CC3)nc2N)cc1	-78.4*
CCN1CCC2(CN(c3ncccn3)CC23CCN(Cc2ccccn2)CC3)C1=O (centres undefined)	-34.9
CCOc1ccccc1C(=O)N1CCC2(CC1)Nc1ccccc1-n1cccc12	40.3
CCN(CC)C(=O)Oc1c(Br)cc(Br)c2cccnc12	-16.6
COc1ccccc1-n1c(-c2ccc(Br)cc2)cc2c1CC(C)(C)CC2=O	-92.2*
c1cc(C2CCN(c3ncnc4c3CCNC4)CC2)ccn1	-11.0
COc1ccccc1-c1nc(CN(C)S(=O)(=O)c2ccc(C)c(C)c2)c(C)o1	-43.7
CC(=O)N1CCc2cc(NC(=O)C3=NN(C4CCS(=O)(=O)C4)C(=O)CC3)ccc21 (centres undefined)	-1.6
Cc1ccc(-c2nc(Cn3nnc(C(=O)NC4CCCC4)c3C)c(C)o2)cc1	-100.9*
COc1ccc(C(=O)N2CCC3(CC2)Nc2ccccc2-n2cccc23)cc1	-10.7
Cc1nc(CC2CCCN(S(=O)(=O)c3cn(C)cn3)C2)cc(Nc2ncc(C)s2)n1 (centres undefined)	-97.5*
CC(C)OC(=O)c1ccc(NC(=O)c2cncc(Br)c2)cc1	39.9
O=C1OC(CN2CCOCC2)CN1/N=C/c1ccc([N+](=O)[O-])o1 (centres undefined)	-11.5
O=C(NCCc1csc(-c2cccc(F)c2)n1)C1CCCCC1	-36.1
CCOc1ccc(CNC(=O)c2nnn(Cc3nc(-c4cccc(C)c4)oc3C)c2C)cc1	-34.4
COc1ccc(NC(=O)Cn2ncc3c(N4CCC(C)CC4)ncnc32)cc1OC	51.7
Cc1nccn1CC1(O)CCN(C(=O)CN2CCC(c3ccccc3)CC2)CC1	39.6
Cc1cccc(N2CCN(C(c3ccccc3)c3nnnn3Cc3ccco3)CC2)c1C (centres undefined)	-12.9
Cc1cc(C(=O)Nc2cccc(NC(=O)Cc3ccccc3)c2)n[nH]1	-74.9*
Cc1ccc(NC(=O)N2CCC3(CC2)Nc2ccccc2-n2cccc23)cc1Cl	i
COc1cccc(CNC(=O)c2cc3c(s2)CCN3C(=O)c2ccccc2)c1	-100.0*
CC(=O)N1CCOC2CCN(Cc3ccc[nH]3)CCC21 (centres undefined)	-46.9
